Assay results as given in the supplement of paper PMC9948646.
Unmarked numbers belong to inactive results.

test system: gramicidin D channels in DC22:1PC lipid vesicles (bilayer-modifying potency); assay: initial Tl+ fluorescence quench rate relative to no-drug control (NormRate, gramicidin monomer-dimer shift) (ratio (fold of control)); higher = stronger bilayer-modifying effect (equilibrium shifted toward conducting dimers), active = 1.5 or more; settings: 10 µM; lipid concentration 50 µM; temperature: 25 °C
Method: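 Stopped-flow fluorescence quench assay: ANTS-loaded DC22:1PC large unilamellar vesicles doped with gramicidin D (1:2000), 50 µM lipid, equilibrated 10 min with 10 µM drug (0.1% DMSO), mixed with Tl+ quench buffer at 25°C. Initial quench rate (Tl+ influx) was fitted with a modified stretched exponential and normalised to the no-drug control rate (NormRate); duplicates from two independent LUV preparations (triplicates for 7 drugs).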

SMILES	initial Tl+ fluorescence quench rate
CNC(=O)c1nn(C)c2c1C(C)(C)Cc1cnc(Nc3ccc(N4CCN(C)CC4)cc3)nc1-2	1.04
CS(=O)(=O)c1ccccc1C(=O)N(Cc1ccccc1)c1ccccc1	1.09
CCOc1ccc(-c2nc(CNCCc3ccc(F)cc3)cs2)cc1	1.44
CC(=O)N1CCN(c2ccc(Oc3ccc(Cl)cc3O)cc2)CC1	1.51 (active)
CCc1nc2ccc(Cl)cn2c1C(=O)NCc1ccc(N2CCC(c3ccc(OC(F)(F)F)cc3)CC2)cc1	1.09
CC(C)(C)n1nc(Cc2ccc(F)c(Cl)c2)c2c(N)ncnc21	1.84 (active)
Cc1nc(-c2ccccn2)nc(N(C)CCc2ccccc2)c1Cl	2.23 (active)
Cc1cc(C(=O)Nc2ccc(-c3ccccc3)cc2)no1	1.11
[H]/N=C(/N)c1ccc(-c2cc(-c3ccccc3)on2)cc1	1.08
Cc1cc(O)nc(-n2nc(C)cc2C)n1	1.04
O=C(Nc1ccc2c(c1)B(O)OC2)c1ccccc1C(F)(F)F	1.06
C[C@H]1CS(=O)(=O)CCN1/N=C/c1ccc([N+](=O)[O-])o1	1.02
CCN(CC)S(=O)(=O)c1ccc(Cl)c(C(=O)Nc2ccc3nc(C)sc3c2)c1	2.06 (active)
O=C(c1ccc(F)cc1)N(CCNc1ccccc1)c1ccccc1	1.36
COc1ccccc1OCCCCn1c(C2CC2)nc2ccccc21	1.18
C[C@H]1C[C@@H]1C(=O)NC1CCN(CC2(c3ccccc3)CCCCC2)CC1	1.06
CCOc1ccc2cc(-c3nn(CC4CCN(C)CC4)c4ncnc(N)c34)ccc2c1	1.16
Cc1noc(C)c1C(=O)N1CCC[C@@H](c2[nH]c3c(C)cccc3c2-c2ccncc2)C1	1.73 (active)
CN1CCN(c2nccc3nc(-c4ccc(F)c(F)c4)[nH]c23)CC1	1.11
CCc1ccc([C@@H](NCc2nc(N)nc(N(C)C)n2)C(C)C)cc1	1.08

SMILES	initial Tl+ fluorescence quench rate
Nc1nc2ccc(-c3cncc(Oc4ccc(F)cc4)c3)cc2[nH]1	1.85 (active)
CC(C)[C@H](NC(=O)Cc1cccc2ccccc12)C(=O)Nc1cccc(C#N)c1	1.74 (active)
COc1nc2ccc(Br)cc2cc1[C@@H](c1ccccc1)[C@@](O)(CCN(C)C)c1cccc2ccccc12	6.48 (active)
CN1CCCN([C@H](c2ccccc2)c2ccc(Cl)cc2)CC1	1.43
COc1ccccc1[C@H](C)NCC(=O)Nc1cc(C(F)(F)F)ccc1Cl	1.17
NC[C@@H](c1cccs1)S(=O)(=O)c1ccccc1	1.36
COc1ccc(-c2onc(C(F)(F)F)c2-c2ccc(Cl)cc2)c(O)c1	1.38
O=C(Nc1nnc(-c2ccc(Cl)s2)o1)c1ccc(Cl)s1	1.27
COc1ccc(N(CCc2cccc(C)n2)C(C)=O)cc1	1.04
CC(C)(C)c1cnc(NC(=O)c2ccccc2O)s1	2.31 (active)
COc1cccc(CC(=O)N2CCC(n3c(C)nc4ccc(F)cc43)CC2)c1	1.15
CC(C)[C@@H](Oc1cccc2ccccc12)C(=O)O	1.1
CC(=O)NC[C@H]1CN(c2ccc(-c3ccc(CO)cc3)c(F)c2)C(=O)O1	1.22
CCNC(=O)[C@H](C)Nc1nc(-c2cccnc2)nc2sc(C)c(C)c12	1.08
CC(=O)NC[C@H]1CN(c2ccc(N3CCSCC3)c(F)c2)C(=O)O1	1.09
c1cncc(NCc2ccc(-c3cc4ccncc4cc3OC3CCNCC3)s2)c1	1.32
CCc1cc(=O)n(C)c(S[C@H](C)C(=O)Nc2ccc(F)cc2)n1	1.15
Clc1ccc(-n2cc(COc3ccnc4ccccc34)nn2)cc1	1.13
O=C1Nc2ccc(Br)cc2[C@]12NCCc1c2[nH]c2ccccc12	3.74 (active)
OC[C@H]1O[C@@H](n2c3ccc(Cl)cc3c3c(-c4cc5ccccc5o4)ncnc32)[C@H](O)[C@H]1O	3.52 (active)
